Shown are actives, neighbours in structure and some others; about 13% of the full set was active somewhere.
4MU fluor: compound fluoresces in the 4-MU spectral region | compound autofluorescence, 340/450 nm, 4-MU equivalents; hits give high values | max dye-equivalent concentration, M | 11% of 59,000 active | AID 589; in the data active = max dye-equivalent concentration above about 10 nM; inconclusive = mostly about 1.1 nM to 9.6 nM
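Compounds in 100 mM Tris, pH 8.0, incubated 15 min at room temperature, then fluorescence read at 340 nm excitation/450 nm emission. Signal converted to 4-MU dye-equivalent concentration using an on-plate six-point 4-MU standard curve.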
HSD17B inhib: HSD17B dehydrogenase inhibition. AID 893. 7.6% of 75,000 active. Q99714. recombinant HSD17B10, NADH fluorescence kinetic. Potency, µM (highest dose often 57.1 µM), for inactives: top-dose activity change, negative = inhibition, most hits filed as inhibitors;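 also: the protocol describes HADH2 (HSD17B10) and not the HSD17B4 of the title; potency is read from the fitted curve at half-maximal effect; % is scaled to controls: 0 for no effect and ±100 for the full control effect; nearly all actives have a fitted effect of over 70% in size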
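20 nM HADH2, pH 9.0 Tris/Tween; cpd preinc 15 min RT; start w/ 1 mM NAD+ + 90 uM b-hydroxybutyryl-CoA; kinetic fluor ex360/em450 q30s x 4 min; delta last-first.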
HADH2 inh: HADH2 (human) dehydrogenase inhibition; recombinant HADH2, NADH fluorescence, beta-hydroxybutyryl-CoA; Potency, µM (series often up to 57.1 µM), inactives show at the highest dose activity change, negative = inhibition, usual class: inhibitors; 3.4% of 73,000 active; also: potency is read from the fitted curve at half-maximal effect; % is scaled to controls: 0 for no effect and ±100 for the full control effect; nearly all actives have a fitted effect of over 60% in size
Target sequence (Q99714 whole entry, looked up, one chain of several): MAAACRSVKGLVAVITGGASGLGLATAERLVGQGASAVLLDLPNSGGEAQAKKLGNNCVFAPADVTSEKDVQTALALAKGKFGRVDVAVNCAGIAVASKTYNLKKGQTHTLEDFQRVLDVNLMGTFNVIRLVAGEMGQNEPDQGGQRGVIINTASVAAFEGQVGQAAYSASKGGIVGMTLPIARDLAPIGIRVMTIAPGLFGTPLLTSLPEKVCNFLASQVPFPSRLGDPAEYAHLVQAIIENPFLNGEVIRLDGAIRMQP
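Activity measured as NADH fluorescence gain (360/450 nm), taken as the change between first and last reads of a 4-min kinetic run. Conditions: pH 9.0 Tris buffer, 20 nM E. coli-expressed His-tagged enzyme, 1 mM NAD+, 90 uM beta-hydroxybutyryl-CoA; 15-min compound preincubation.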
AID923: qHTS Assay for Allosteric/Competitive Inhibitors of Caspase-1: Spectroscopic Profiling in AFC Spectral Region; 1.1% of 75,000 active; Potency, µM (series often up to 57.5 µM), for inactives: at the top dose fluorescence increase, hits mostly activators; compound fluorescence, AFC spectral region (405/520 nm); also: potency is read from the fitted curve at half-maximal effect; 0% is about no effect
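Titrations up to 57 uM read every 20 sec for 3 min (405/520 nm) with 50 nM caspase 1 and 5 uM Ac-WEHD-AFC, pH 7.5 HEPES buffer. Fluorescence-vs-time intercept gave baseline, scaled against on-plate AFC standard.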
A350 autofl: A350 region autofluorescence. Compound autofluorescence, 340/450 nm, Alexa 350 dye-equivalents; hits give high values. 11% of 59,000 active. max dye-equivalent concentration, M. AID 590; in the data active = max dye-equivalent concentration above about 10 nM; inconclusive = mostly about 1.1 nM to 9.6 nM
* hit, by the source's call; [ ] = another dose, or the depositor's remark. Unless noted, calls follow the shape of the dose curve; as a rule, active = well fitted curve in the direction sought with a large enough effect; inconclusive = small, poorly fitted or top-dose-only effect, or another doubt; inactive = no such curve, though single readings can be large; an effect the other way counts as inactive or inconclusive.

Screening O=S(=O)(Nc1nc2ccccc2nc1Nc1ccc2c(c1)OCCO2)c1cccs1 returned 4MU fluor inactive, HSD17B inhib 32µM*, HADH2 inh inconclusive, AID923 13% and A350 autofl inactive.
N#Cc1nc(COc2cccc(Cl)c2)oc1NCc1ccncc1 was read as 4MU fluor inactive, HSD17B inhib 2%, HADH2 inh -11%, AID923 1% and A350 autofl inactive.
For FC(F)(F)c1ccccc1-c1cc(N2CCNCC2)ncn1 the results were 4MU fluor inactive, HSD17B inhib -8%, HADH2 inh -3%, AID923 -1% and A350 autofl inactive.
CCn1cc(C(=O)N2CCCC2)c(=O)c2cc(S(=O)(=O)N3CCOCC3)ccc21 was read as 4MU fluor inactive, HSD17B inhib -11%, HADH2 inh 9%, AID923 3% and A350 autofl inactive.
For COc1ccc(-c2csc3ncnc(NCCN4CCOCC4)c23)cc1 the results were 4MU fluor inactive, HSD17B inhib 23%, HADH2 inh -2%, AID923 0% and A350 autofl inactive.
`O=C(O)CSc1ncccc1[N+](=O)[O-]` gave 4MU fluor inactive, HSD17B inhib -1%[11.4 µM], HADH2 inh -7%[11.4 µM], AID923 2%[11.5 µM] and A350 autofl inactive.
CC(=O)OC[C@H]1O[C@@H](O/N=C(\C)CCN2CCCc3nc(C)c(C)cc32)[C@H](OC(C)=O)[C@@H](OC(C)=O)[C@H]1OC(C)=O was read as HSD17B inhib inconclusive, HADH2 inh -2%[11.4 µM] and AID923 4%[11.5 µM].
For Cc1ccc(-c2ccc(CCC(=O)O)n2C(C)C)cc1 the results were HSD17B inhib 20µM*, HADH2 inh -25% and AID923 3%.
`COc1ccc(N2Cc3cccc(C(=O)N4CCN(C(=O)c5ccco5)CC4)c3C2=O)cc1` gave HSD17B inhib 13µM*, HADH2 inh inconclusive and AID923 2%.
Screening Nc1nnc(SCC(=O)NCc2ccc3c(c2)OCO3)s1 returned 4MU fluor inactive, HSD17B inhib 0%, HADH2 inh -15%, AID923 -2% and A350 autofl inactive.
Screening COc1ccc(NC(=O)c2cc(S(=O)(=O)N3CCCCC3)ccc2N2CCCCC2)cn1 returned 4MU fluor 1.3e-08M*, HSD17B inhib -20%, HADH2 inh -6%, AID923 0% and A350 autofl 1.6e-08M*.
`N#Cc1c(N)nc(SCc2ccccn2)c(C#N)c1-c1cccs1` gave 4MU fluor 3.7e-08M* and A350 autofl 3.7e-08M*.
`COc1ccc2[nH]cc(CCNc3ncncc3-c3ccc(N(C)C)cc3)c2c1` gave 4MU fluor inactive, HSD17B inhib inconclusive, HADH2 inh -14%, AID923 1% and A350 autofl inactive.
Screening Cc1cc(=O)oc2cc(O)ccc12 returned 4MU fluor 1.6e-05M*, HSD17B inhib 10µM*, HADH2 inh 2.5µM*, AID923 21%[25.7 µM] and A350 autofl 1.5e-05M*.
`COc1ccc(NC(=O)c2cc3ccccc3o2)cc1` gave HSD17B inhib 8%, HADH2 inh 1% and AID923 -2%.
Screening CNc1nc(C)c(C(=O)OCC(=O)OC)s1 returned HSD17B inhib 8%, HADH2 inh -3% and AID923 1%.
`Oc1c(Cl)cc(C(c2cc(Cl)c(O)c(Cl)c2)C(c2cc(Cl)c(O)c(Cl)c2)c2cc(Cl)c(O)c(Cl)c2)cc1Cl` gave 4MU fluor inactive, HSD17B inhib 3.2µM*, HADH2 inh inconclusive, AID923 -4%[11.5 µM] and A350 autofl inactive.
`NNC(=O)CCSc1ccccc1` gave 4MU fluor inactive, HSD17B inhib 11%[11.4 µM], HADH2 inh 6%[11.4 µM], AID923 -1%[11.5 µM] and A350 autofl inactive.
Screening C[C@@H]1/C=C\CC(=O)OC[C@H](C)C(=O)N[C@@H](C)C(=O)OC1 returned HSD17B inhib 3%[11.4 µM], HADH2 inh 12%[11.4 µM] and AID923 -3%[11.5 µM].
Screening C[N+]1([C@H](CO)Cc2c[nH]c3ccccc23)Cc2ccccc2C1 returned 4MU fluor inconclusive, HSD17B inhib 3%[11.4 µM], HADH2 inh 1%[11.4 µM], AID923 1%[11.5 µM] and A350 autofl inconclusive.
Cc1cccc(CNc2cc(-c3ccc(N(C)C)cc3)ncn2)c1 was read as 4MU fluor 7.1e-08M*, HSD17B inhib 13µM*, HADH2 inh 2%, AID923 -2% and A350 autofl 7.1e-08M*.
For Cc1cc(=O)oc(C)c1C(=O)Nc1cccc2nonc12 the results were 4MU fluor inconclusive and A350 autofl 1.1e-08M*.
Screening CN(C)CCCNc1oc(-c2ccc(Cl)cc2)nc1C#N returned 4MU fluor 9.2e-08M*, HSD17B inhib 32µM*, HADH2 inh inconclusive, AID923 0% and A350 autofl 1.2e-07M*.
`O=C(NCc1ccc2c(c1)OCO2)c1c[nH]c2ccc(S(=O)(=O)N3CCOCC3)cc2c1=O` gave 4MU fluor inactive, HSD17B inhib 32µM*, HADH2 inh 13µM*, AID923 1% and A350 autofl inactive.
Screening O=C(CCNC(=O)Cn1ccc2ccccc2c1=O)NCCN1CCN(c2ccccc2F)CC1 returned 4MU fluor inactive, HSD17B inhib -6%, HADH2 inh 5%, AID923 -2% and A350 autofl inactive.
Screening O=C(O)[C@@H](O)[C@@H](O)[C@@H](O)[C@@H](O)c1nc2ccccc2s1 returned 4MU fluor inactive, HSD17B inhib -22%[11.4 µM], HADH2 inh inconclusive, AID923 -1%[11.5 µM] and A350 autofl inactive.
For CCC(C)C(NCc1cccc(C)c1)C(=O)O (configuration not stated) the results were 4MU fluor inconclusive, HSD17B inhib -5%, HADH2 inh 15%, AID923 2% and A350 autofl inconclusive.
Screening Cc1cc(C(F)F)n2nc(C(=O)Nc3cccc(C(F)(F)F)c3)nc2n1 returned 4MU fluor inconclusive, HSD17B inhib 6%, HADH2 inh 11%, AID923 0% and A350 autofl inconclusive.
Cn1c(NC(=O)c2cccc(Cn3cc(Cl)cn3)c2)nc2ccccc21 was read as 4MU fluor 3.4e-08M*, HSD17B inhib inconclusive, HADH2 inh 25µM*, AID923 -2% and A350 autofl 3.3e-08M*.
For CNC(=O)N(C1=NCC(C)S1)c1ccc(F)cc1F (configuration not stated) the results were 4MU fluor inconclusive, HSD17B inhib -10%, HADH2 inh -1%, AID923 0% and A350 autofl 1e-08M*.
O=c1c2c3c(sc2nc2sc(CN4CCOCC4)cn12)CCCC3 was read as 4MU fluor inconclusive, HSD17B inhib -4%, HADH2 inh 0%, AID923 -2% and A350 autofl 1e-08M*.

Screening results as filed in PubChem.
